Data as given in PubChem BioAssay (NCATS).
Inconclusive results are not listed. Entries that show only a call come without a potency. The source made the active and inactive calls. Calls follow the shape of the dose curve; as a rule, active = well fitted inhibition curve with a large enough effect; inconclusive = small, poorly fitted or top-dose-only effect; inactive = no such curve, though single readings can be large or run the other way.
Potency is read from the fitted curve at half-maximal effect.

Each molecule was assayed against N-terminal Xaa-Pro-Lys N-methyltransferase 1 (Homo sapiens) (UniProt Q9BV86) (assay: qHTS Assay for Inhibitors of N-terminal methyltransferase 1 (NTMT1): LOPAC validation of the NTMT1 SAHH-coupled ThioGlo3 Assay (AID 1347143;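 also: SAH from peptide methylation measured as thiol fluorescence via SAHH coupling and ThioGlo3; nearly all actives have a fitted effect of over 70% in size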)). Conditions: recombinant NTMT1, SAHH-coupled ThioGlo3 fluorescence; series mostly up to 114 µM.
N-terminal Xaa-Pro-Lys N-methyltransferase 1 (Homo sapiens), sequence (Q9BV86 whole entry, looked up): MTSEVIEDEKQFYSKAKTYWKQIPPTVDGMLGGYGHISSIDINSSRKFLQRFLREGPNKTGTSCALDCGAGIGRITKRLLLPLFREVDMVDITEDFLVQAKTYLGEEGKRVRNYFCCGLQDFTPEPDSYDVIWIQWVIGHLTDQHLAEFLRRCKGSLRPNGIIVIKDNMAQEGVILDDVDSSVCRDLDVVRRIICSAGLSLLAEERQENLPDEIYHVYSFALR
Procedure, shortened: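 Recombinant human NTMT1 (125nM) was pre-incubated 1 min at room temperature with compounds over a concentration range, then a mix of 100uM SAM, 10uM SAHH and 15uM ThioGlo3 (concentrations in added reagent) was added. ThioGlo3 fluorescence (ex 340/em 450nm) after 30 min was normalized to the initial reading.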
For `O=c1[nH]c2cc(C(F)(F)F)ccc2n1-c1cc(C(F)(F)F)ccc1O`, the Potency was “inactive”.
`O=[N+]([O-])c1ccc2c(c1)S(=O)(=O)C=C2` was tested, and the Potency was 44.7 µM (active).
For `CCCCCCCC/C=C\CCCCCCCC(=O)NCCO`, the Potency was “inactive”.
With `Cn1cc(C2=C(c3ccc(Cl)cc3Cl)C(=O)NC2=O)c2ccccc21` the Potency was “inactive”.
In the case of `O=C(Nc1ccc2[nH]ncc2c1)C1CCC1`, the Potency was “inactive”.
`C#C[C@]1(O)CC[C@H]2[C@@H]3CCC4=Cc5oncc5CC4(C)[C@H]3CCC21C` (stereo partly specified) was tested, and the Potency was “inactive”.
For `N[C@H](CCCP(=O)(O)O)C(=O)O`, the Potency was “inactive”.
With `CN1[C@@H](CC(=O)c2ccccc2)CCC[C@H]1C[C@H](O)c1ccccc1` the Potency was “inactive”.
For `S=c1[nH]c(-c2ccccc2)cn1-c1ccccc1`, the Potency was 6.31 µM (active).
For `O=c1cc(-c2ccccc2)oc2c(O)c(O)ccc12`, the Potency was 56.2 µM (active).
In the case of `CN1C2CC(OC(=O)[C@H](CO)c3ccccc3)CC1C1OC12` (stereo partly specified), the Potency was “inactive”.
For `CN(C)CCC(c1ccc(Cl)cc1)c1ccccn1` (stereo unspecified), the Potency was “inactive”.
With `O=C(Nc1cccc(C(=O)Nc2ccc(S(=O)(=O)O)c3cc(S(=O)(=O)O)cc(S(=O)(=O)O)c23)c1)Nc1cccc(C(=O)Nc2ccc(S(=O)(=O)O)c3cc(S(=O)(=O)O)cc(S(=O)(=O)O)c23)c1` the Potency was “inactive”.
With `N#C/C(=C\c1ccc(-c2cc(Cl)ccc2Cl)o1)C(=O)Nc1cccc2ncccc12` the Potency was 56.2 µM (active).
With `CC1(C)CCC=[N+]1[O-]` the Potency was “inactive”.
In the case of `c1ccc(-c2ccccn2)nc1`, the Potency was “inactive”.
With `O=C(Nc1ccc2c(c1)CCN(Cc1ncn[nH]1)C2)c1ccccc1-c1ccc(C(F)(F)F)cc1` the Potency was “inactive”.
`c1cnc2c(c1)ccc1cccnc12` was tested, and the Potency was “inactive”.
For `CN1C2CCC1CC(OC(=O)C(O)c1ccccc1)C2` (stereo unspecified), the Potency was “inactive”.
With `Cc1ccc(S(=O)(=O)/C=C/C#N)cc1` the Potency was 5.62 µM (active).
With `Cc1ccc(O)c(N=Nc2ccccc2)n1` the Potency was 50.1 µM (active).
For `O=C(O)CCCC[C@@H]1CCSS1`, the Potency was “inactive”.
With `CCN(CC)CCCCNc1ncc2cc(-c3c(Cl)cccc3Cl)c(NC(=O)NC(C)(C)C)nc2n1` the Potency was 44.7 µM (active).
With `O=C(O)CC1CCCc2ccccc2C1O` (stereo unspecified) the Potency was “inactive”.
In the case of `C=CCc1cccc(/C=N/NC(=O)CN2CCN(Cc3ccccc3)CC2)c1O`, the Potency was “inactive”.
With `CS(=O)(=O)c1ccc(-n2nc(C(F)(F)F)cc2-c2ccc(F)cc2)cc1` the Potency was “inactive”.
`CN(CCCOc1ccc(Cc2ccccc2)cc1)CCC(=O)O` was tested, and the Potency was “inactive”.
With `Cn1c(=O)c2[nH]c(-c3ccccc3)nc2n(C)c1=O` the Potency was 79.4 µM (active).
For `NS(=O)(=O)C#Cc1ccccc1`, the Potency was “inactive”.
With `COc1cccc(OC)c1OCCNCC1COc2ccccc2O1` (stereo unspecified) the Potency was “inactive”.
For `CCOC(=O)N1CCN(/[N+]([O-])=N/Oc2ccc([N+](=O)[O-])cc2[N+](=O)[O-])CC1`, the Potency was 28.2 µM (active).
`NS(=O)(=O)c1ccc(-n2nc(C(F)(F)F)cc2-c2ccc(Cl)cc2)cc1` was tested, and the Potency was “inactive”.
With `CC12C(=O)OC(=O)C1(C)C1CCC2O1` (stereo unspecified) the Potency was “inactive”.
For `CC(C)(C=O)Cc1cc(C(C)(C)C)c(O)c(C(C)(C)C)c1`, the Potency was “inactive”.
For `COc1cc(C(O)CO)ccc1OS(=O)(=O)O` (stereo unspecified), the Potency was “inactive”.
In the case of `Cc1cc(NC2CCCCC2)nc(-n2nc(C)cc2C)n1`, the Potency was “inactive”.
